Experimental data taken from PubChem BioAssay AID488862 (Broad Institute, 2010).
The campaign covered roughly 340,000 compounds. About 1,200 (0.35%) were called active. Shown is part of a subset that was picked to be rich in actives. A number with no mark means an inactive call. Rule as the data show it: active = inhibition above about 52%; inactive = the rest.

Experiment: suppresses PrP 5' UTR mRNA reporter expression (AID 488862); also: 0 = median of the neutral control wells
Details: cell-based PrP 5' UTR mRNA reporter, plate reader; active compounds read high; concentration not given here

| Compound | inhibition |
| --- | --- |
| NC(=O)c1ccc(NC(=O)COC(=O)c2ccc([N+](=O)[O-])cc2)cc1 | 61.8% (active) |
| CS(=O)(=O)N(CC(=O)N1CCCCCC1)c1cccc(Cl)c1Cl | -24.3% |
| Cn1c(-c2ccccc2)c[n+]2c1CCCCC2 | -9.16% |
| CN(C)c1ccc(CNC(=O)CN2C(=O)COc3ccc(S(=O)(=O)N4CCCC4)cc32)cc1 | -1.62% |
| Brc1ccc2ncnc(NCc3cccnc3)c2c1 | 12.1% |
| CN(CCO)c1ccc(/C=N/Nc2nncc3ccccc23)cc1 | 79.8% (active) |
| COc1cccc2c1OCC1COc3c(c(=O)n(C)c(=O)n3C)C21 (stereo unspecified) | -23.4% |
| CC1Cc2ccccc2N1C(=O)c1cc2sccc2n1Cc1ccccc1 (stereo unspecified) | 59.8% (active) |
| Cn1c(=S)sc2ccc3ccccc3c21 | -8.89% |
| O=C(CSc1ncnc2sccc12)NC1CCS(=O)(=O)C1 (stereo unspecified) | -11.1% |
| CCOCCCNC(=O)C(=O)NCCCOCC | -28.8% |
| C/C(CC(=O)Nc1ccc(C)cc1C)=N\NC(=O)C(C)C | -21% |
| O=C(COc1cc(Cl)c(Cl)cc1Cl)NCCc1ccccn1 | -11.6% |
| COC(=O)N1CN(C(=O)OC)CN(C(=O)OC)C1 | -16.8% |
| Cc1nn2cc(-c3ccc(Cl)cc3)cnc2c1Br | -42% |
| CCOC(=O)c1ccc(NC(=O)C2CC(=O)Nc3nc4ccccc4n32)cc1 (stereo unspecified) | -13.3% |
| CC1CCCN(C(=O)CN2C(=O)c3ccccc3S2(=O)=O)C1 (stereo unspecified) | -26.3% |
| COC(=O)Cc1[nH]n(-c2nc3ccccc3s2)c(=O)c1C(C)=Nc1ccc(OC)cc1 | 80.1% (active) |
| CC(C)(C)c1ccc(OC2=CS(=O)(=O)c3ccccc32)cc1 | -61.3% |
| Cc1ccc(CCC(=O)Nc2ncc(Cc3cc(Cl)ccc3Cl)s2)o1 | 78% (active) |
| O=C(Nc1ccc2c(c1)OCO2)C1CC1(Cl)Cl (stereo unspecified) | -8.25% |

| Compound | inhibition |
| --- | --- |
| Cc1cc(C)nc(/N=C2\NC(=O)CC(C(=O)O)N2c2ccc(Cl)cc2Cl)n1 (stereo unspecified) | -13.6% |
| CN(NC(=O)c1ccccc1F)c1nc(C(F)(F)F)nc2ccccc12 | 61.9% (active) |
| O=C(C1=C[C@H](c2coc3ccccc3c2=O)C[C@H](OCc2ccc(CO)cc2)O1)N1CCOCC1 | -9.97% |
| CCOc1ccc(NC(=O)CCS(=O)(=O)c2cccc3nsnc23)cc1 | -15.9% |
| Cc1ccc(N(C(=O)C(F)(F)F)C(C(=O)NC2CCCCC2)c2ccncc2)cc1C (stereo unspecified) | -20.4% |
| COC(=O)C1C(=O)c2c([nH]c(C(=O)OCCSC)c2C)CC1C (stereo unspecified) | -51.7% |
| COc1ccc(C(=O)Nc2cc(C)c(NC(=O)c3ccccc3OC)cn2)cc1 | -9.89% |
| COc1ccc(NC(=O)c2cc3nc(-c4ccccc4)cc(C)n3n2)cc1OC | -26.9% |
| CN1CCN(c2ccc([N+](=O)[O-])c(Sc3nc4ccccc4[nH]3)c2)CC1 | -6.9% |
| CC(C)(C)c1ccc(OC(=O)N2CCCCC2)cc1 | -72.8% |
| C=CCOc1ccc(/C=C2\SC(=S)N(CCC(=O)O)C2=O)cc1 | 79.7% (active) |
| COc1cc(OC)cc(C(=O)N[C@H](C(=O)NNC(=O)c2ccc(Br)cc2)C(C)C)c1 | -12.3% |
| CN(C)C(=O)c1cc(Br)ccc1Cl | -23.2% |
| C/C(=N\NC(=O)c1cc2c(s1)CCC(C)C2)c1cccnc1 (stereo unspecified) | 55.4% (active) |
| COc1ccc(N(C(=O)c2ccc(C)cc2)S(=O)(=O)c2cccs2)cc1 | -6.19% |
| O=C(CSc1ncnc2sccc12)N1CCN(C(=O)c2cccs2)CC1 | 87.3% (active) |
| C=C(C)CSc1nc(N)c2c3c(sc2n1)CCC3 | -92.1% |
| C/C(=C(\C#N)C(=O)NCCCN1CCOCC1)N(C)C | -31.6% |
| CCOc1ccc(N/C=C/C(=O)c2cc(OC)c(OC)c(OC)c2)cc1 | -105% |
| Cc1cc(O)c(C(=O)/C=C/c2c(F)c(F)c(F)c(F)c2F)c(=O)o1 | 8.81% |
